Experimental findings from ChEMBL document CHEMBL3433997, “St. Jude Leishmania screening dataset” (2016) are described below.

Structures are written as SMILES.

This assay deals with Hexose transporter 1 (Plasmodium falciparum) (UniProt O97467). The assay can be described thus: ST_JUDE_LEISH: Cytotoxicity at 2uM final concentration against transgenic Leishmania Mexicana promastigotes LmPfHT that are glucose transport deficient and complemented with the Plasmodium falciparum hexose transporter. Activity is measured by DNA content using SYBR green in vitro. Format: functional.
As usually defined, the inhibition is the change of the read-out against control, counted positive when it falls. Consider `Cc1ccc2[nH]c(C)cc(=NN=Cc3cccc(F)c3)c2c1`, for which the inhibition was 7%. The same measure for `CC(Nc1ccc2c(c1)CCC2)C(=O)Nc1cc(C(F)(F)F)ccc1N1CCOCC1` (stereo not given): 16.9%; for `Cc1ccc(F)cc1S(=O)(=O)N1CCCCC(c2ccc(C(F)(F)F)cc2)=N1`: 5.61%. The same measure for `Cc1cc(-c2ccc3c(c2)CCN(CCCOc2ccc4c(c2)CCN4C(=O)/C=C/c2ccccc2Cl)CC3)no1`: 12%; for `Cc1c(-c2ccccc2)ccc2[nH]cc(CC#N)c12`: 3.54%; for `CO/C(=C\C=C\c1cc2cc(Cl)c(Cl)cc2[nH]1)C(=O)NCCCN1CC(C)N(C)CC1C` (stereo not given): 5.89%.

Consider `CN1CCCN(Cc2cccc(-c3ccc(NC(=O)c4cccc(Cl)c4)cc3)c2)CC1`, for which the inhibition worked out at 80%. Regarding `CCN(CC)CCCN(C(=O)c1cc2c(C)nn(-c3ccccc3)c2s1)c1nc(-c2ccc(OC)cc2)cs1`, the inhibition came to 9.13%. The same measure for `Nc1nc(O)c2c(n1)CCc1c(Br)cccc1-2`: -0.59%. The same measure for `CCc1ccc(CN2CCC(CN(c3ccc(N4CCOCC4)c(F)c3)S(=O)(=O)c3ccc(C(C)(C)CC)cc3)CC2)cc1`: 0.74%. The same measure for `CN(C(=O)C1(c2ccc(Cl)cc2)CC1)C1CCN(CCCCCNC(=O)/C=C/c2ccc(Cl)c(Cl)c2)CC1`: -0.37%; for `O=C1c2ccc([N+](=O)[O-])cc2C(=O)N1c1ccc2[nH]ncc2c1`: 1.54%; for `Cc1[nH]c(C)c(-c2ccc(-c3ccccc3F)nc2)c(=O)c1Br`: 4.24%. As to `O=C(Nc1ccc(OC2CCN(Cc3ccsc3)CC2)c(Cl)c1)c1ccco1`, the inhibition amounted to 5.95%.

In the case of `CS(=O)(=O)CCOCc1ccc(-c2ccc3ncnc(Nc4ccc(OCc5cccc(F)c5)c(Cl)c4)c3c2)o1`, the inhibition was found to be 4.18%.
